Results filed as inconclusive are left out. Active and inactive are the calls of the source. The call rests on the fitted dose curve; in most records, active means well fitted curve in the direction sought with a large enough effect; inconclusive means small, poorly fitted or top-dose-only effect, or another doubt; inactive means no such curve, though single readings can be large; an effect the other way counts as inactive or inconclusive.

The nature of assay [1]: NS1 protein of Zika virus - qHTS assay to identify small molecule inhibitors in human HEK 293 cells (AID 1347053). Further: nearly all actives have a fitted effect of over 55% in size. Summed up: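 HEK 293; 20 h pre-culture, 37 C/5% CO2; cpd 1 h pre-infection; ZIKV MR766, MOI = 0.5, 24 h, 37 C; TR-FRET NS1 readout (two anti-NS1 Abs); norm. to no-virus vs infected.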
Assay [2] can be described thus: qHTS of pediatric cancer cell lines to identify multiple opportunities for drug repurposing: Primary screen for SJ-GBM2 cells (AID 1347091). In short, it runs like this: (§1)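 Viability measured as metabolically active cells via CellTiter-Glo luminescence following 48 hours of compound exposure, 11-point dilutions in confirmatory testing. 500-1,000 cells/well plated 5 hours before dosing; controls were DMSO and 2.3 µM bortezomib.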

Assay [3] in a line: qHTS of pediatric cancer cell lines to identify multiple opportunities for drug repurposing: Primary screen for A673 cells (AID 1347092). Further: nearly all actives have a fitted effect of over 45% in size. Summed up: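 Luminescence from CellTiter-Glo, taken after 15 min at room temperature, served as the proxy for metabolically active cells following 48 h treatment. Both potency and efficacy were taken from curves fitted to the titration data.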
(In qHTS, concentration-response curves come from the screen itself.)

The nature of assay [4]: qHTS of pediatric cancer cell lines to identify multiple opportunities for drug repurposing: Primary screen for NB-EBc1 cells (AID 1347095). In short, it runs like this:
(§2)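 CRCs from 8- or 11-point titrations (lowest final 0.59 nM NPC, 0.78 nM MIPE). Cell viability: CellTiter-Glo after 48 h incubation, 15 min room-temperature development, luminescence imaging.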

Assay [5] in a line: qHTS of pediatric cancer cell lines to identify multiple opportunities for drug repurposing: Primary screen for TC32 cells (AID 1347089). Further: nearly all actives have a fitted effect of over 60% in size. Summed up: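 qHTS, TC32, 48 h drug treatment, CellTiter-Glo luminescence as a proxy for metabolically active cells; primary top concentration 46 µM (MIPE 11-pt, NPC 8-pt); confirmatory 11-pt.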
Assay [6] is described as follows: qHTS of pediatric cancer cell lines to identify multiple opportunities for drug repurposing: Primary screen for DAOY cells (AID 1347090). Further: nearly all actives have a fitted effect of over 55% in size. Summed up: as §1
Assay [7] in a line: qHTS of pediatric cancer cell lines to identify multiple opportunities for drug repurposing: Primary screen for BT-37 cells (AID 1347094). Summed up: as §2
A short description of assay [8]: qHTS of pediatric cancer cell lines to identify multiple opportunities for drug repurposing: Primary screen for SK-N-MC cells (AID 1347093). Summed up: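 Metabolically active cells were quantified by ATP-dependent luminescence (CellTiter-Glo, 15 min at room temperature) following 48 h treatment. Cells had been plated at 500-1,000 per well and settled for 5 h beforehand.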
Potency means the concentration at half of the fitted maximal effect.

Take `Cc1cccc(C=NNc2cc(N3CCOCC3)nc(OCCc3ccccn3)n2)c1`: the Potency in assay [1] is 23500 nM (active); in assay [2] it was 1320 nM (active); in assay [3], 7430 nM (active); in assay [4], 1320 nM (active).

For the molecule `Nc1ccn([C@@H]2CS[C@H](CO)O2)c(=O)n1`, the Potency entry in assay [1], in assay [5], in assay [6], in assay [7] and in assay [4] was “inactive” each time.

Turning to `Cc1cc(C(=O)N2CCN(c3cccc(Cl)c3)CC2)n(-c2ccccc2)n1`, the Potency in assay [5] is 2940 nM (active); in assay [6], 743 nM (active); in assay [2] it was 118 nM (active); in assay [3] it was 590 nM (active); in assay [8], 118 nM (active); in assay [7], 6110 nM (active). Further, in assay [4], the Potency is 66.2 nM (active).

As for `CC(C)c1nn(-c2c(Cl)cccc2Cl)c2nc(Cc3ccc(OCCO)cc3)[nH]c(=O)c12`, the Potency is 166 nM (active) in assay [1]; 131 nM (active) in assay [5]; 74.3 nM (active) in assay [6]; 41.8 nM (active) in assay [2]; 37.2 nM (active) in assay [3]; 41.8 nM (active) in assay [8]. Moreover, the figures for the Potency in assay [7] and in assay [4] were 96.8 nM (active) and 93.5 nM (active), respectively.

On to `CN(C)Cc1c(C(=O)NCCOc2ccc(C(=O)NO)cc2)oc2ccccc12`, for which, in assay [1], the Potency result was “inactive”. The Potency is 5870 nM (active) in assay [5]; 3720 nM (active) in assay [6]; 1050 nM (active) in assay [2]; 935 nM (active) in assay [3]; 743 nM (active) in assay [8]; 1930 nM (active) in assay [7]. Further, the Potency in assay [4] is 662 nM (active).
